Reference: PubChem BioAssay (NCATS)
Results filed as inconclusive are left out. The source made the active and inactive calls. Unless noted, the call rests on the fitted dose curve.

What was measured:
[1] = biological target: Tumor susceptibility gene 101 protein (Homo sapiens) (UniProt Q99816); assay: qHTS Assay for Iinhibitors of HIV-1 Budding by Blocking the Interaction of PTAP/TSG101: Hit Validation (AID 651600; active means well fitted inhibition curve with a large enough effect; further: nearly all actives have a fitted effect of over 70% in size)
Tumor susceptibility gene 101 protein (Homo sapiens), sequence (Q99816 whole entry, looked up, the tested form may be a part): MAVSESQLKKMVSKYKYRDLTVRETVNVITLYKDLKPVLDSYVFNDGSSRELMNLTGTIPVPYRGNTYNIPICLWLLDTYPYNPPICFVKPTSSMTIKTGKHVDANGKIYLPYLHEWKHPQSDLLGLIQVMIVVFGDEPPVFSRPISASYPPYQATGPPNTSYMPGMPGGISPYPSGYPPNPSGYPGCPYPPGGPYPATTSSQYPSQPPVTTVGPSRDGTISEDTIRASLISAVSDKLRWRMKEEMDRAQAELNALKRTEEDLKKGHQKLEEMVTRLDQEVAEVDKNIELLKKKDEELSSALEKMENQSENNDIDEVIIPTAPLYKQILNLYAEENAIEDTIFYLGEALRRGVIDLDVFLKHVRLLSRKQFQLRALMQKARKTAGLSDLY
Procedure, shortened: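 Fluorescence polarization binding assay: Tsg101 binding domain (10 uM) mixed with compounds and FITC-labeled PTAP peptide (50 nM) in HEPES pH 7.5, 0.15 M NaCl, 0.01% Tween 20, EDTA, TCEP; 20 min at r.t.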

[2] = qHTS assay for small molecule disruptors of the mitochondrial membrane potential - 1 hr assay (AID 651754); further: nearly all actives have a fitted effect of over 35% in size
Procedure, shortened: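 HepG2 cells, attached overnight at 37C, were exposed to compound or DMSO vehicle for 1 hr at 37C, 5% CO2, then stained with Mito-MPS dye for 30 min. Red aggregate versus green monomer fluorescence reports membrane potential.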

[3] = qHTS assay for small molecule disruptors of the mitochondrial membrane potential - 5 hr assay (AID 651755); further: nearly all actives have a fitted effect of over 40% in size
Procedure, shortened: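 HepG2, 2,000 cells/well, overnight attach; cpd or DMSO 5 hr, 37C/5% CO2; Mito-MPS 30 min 37C; fluor 490/535 + 540/590 nm.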

Compound: CC[C@H](C)/C=C(C)/C=C/C1=CC2=CC(=O)[C@]3(C)OC(=O)[C@@H](C(C)=O)[C@@H]3C2=CO1
- outcome [1]: inactive

Compound: O=C(O)CC(O)(CC(=O)O)C(=O)O
- outcome [2]: inactive
- outcome [3]: inactive

Compound: CN(C)Cc1ccccc1
- outcome [2]: inactive
- outcome [3]: inactive
